Data published in PubChem BioAssay AID1159580 (chemical genetic matrix, 2015).
In all, about 5,500 compounds went through this assay and about 2,000 (36%) were called active. About 18% were inconclusive and are not listed. Rule as the data show it: active = normalized growth mostly below about 0.91 (no sharp cut-off); inconclusive = no clear call, values can overlap the other calls; inactive = mostly above about 0.92. Some of the results follow.

Test: chemical genetic growth profiling, strain panel (AID 1159580);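 also: tested at 20 µM; growth read once vehicle control cultures reached saturation at 30 °C; 1 = growth at the plate median or of vehicle wells; lower values mean less growth of the strain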
Conditions: S. cerevisiae deletion strains, growth OD

Measured: normalized growth

O=C1CC(CSc2ccc(Cl)cc2)=NN1
active: locus YBR229C, strain ROT2, active compounds read low 0.911 | locus YEL061C, strain CIN8, active compounds read low 0.832 | locus YHR087W, strain rtc3, active compounds read low 0.837 | locus YJL187C, strain SWE1, active compounds read low 0.908 | locus YLR085C, strain ARP6, active compounds read low 0.659 | locus YML094W, strain GIM5, active compounds read low 0.857 | locus YMR219W, strain ESC1, active compounds read low 0.918 | locus YNL298W, strain CLA4 (second series), active compounds read low 0.789 | locus YNL322C, strain KRE1, active compounds read low 0.938 | locus YNR030W, strain Alg12, active compounds read low 0.844 | locus YPL241C, strain CIN2, active compounds read low 0.83 | locus YPR135W, strain CTF4, active compounds read low 0.639
inactive: locus YAL013W, strain DEP1, active compounds read low 0.957 | locus YCL061C, strain MRC1, active compounds read low 0.95 | locus YDL101C, strain DUN1, active compounds read low 1.02 | locus YDR150W, strain NUM1, active compounds read low 0.968 | locus YGR078C, strain PAC10, active compounds read low 0.963 | locus YHR030C, strain SLT2, active compounds read low 0.752 | locus YJR043C, strain POL32, active compounds read low 0.982 | locus YJR075W, strain HOC1, active compounds read low 0.936 | locus YLR039C, strain RIC1, active compounds read low 1.02 | locus YLR058C, strain SHM2 (second series), active compounds read low 0.949 | locus YLR262C, strain YPT6, active compounds read low 0.987 | locus YMR263W, strain SAP30, active compounds read low 0.978 | locus YNL153C, strain GIM3, active compounds read low 0.965 | locus YPL055C, strain LGE1, active compounds read low 0.89
